“And” between values parts separate entries of the source, which are not always exact repeats. Equal values may be shown once. Records with an inconclusive call do not appear. The source holds several records for some structures; these can differ, active in one and inactive in another. The source made the active and inactive calls. Unless noted, calls follow the shape of the dose curve; as a rule, active = well fitted curve in the direction sought with a large enough effect in the repeat runs; inconclusive = weak or mixed curves; inactive = no such curve, though single readings can be large; an effect the other way counts as inactive or inconclusive.
Assays:
[1] = molecular target: Progesterone receptor (Homo sapiens) (UniProt P06401); experiment: qHTS assay to identify small molecule antagonists of the progesterone receptor (PR) signaling pathway (AID 1346795; active = well fitted inhibition curve with a large enough effect in the signal ratio in the repeat runs, not every such curve was filed as active; the % refers to the signal ratio)
Chain of Progesterone receptor (Homo sapiens) (P06401 whole entry, looked up): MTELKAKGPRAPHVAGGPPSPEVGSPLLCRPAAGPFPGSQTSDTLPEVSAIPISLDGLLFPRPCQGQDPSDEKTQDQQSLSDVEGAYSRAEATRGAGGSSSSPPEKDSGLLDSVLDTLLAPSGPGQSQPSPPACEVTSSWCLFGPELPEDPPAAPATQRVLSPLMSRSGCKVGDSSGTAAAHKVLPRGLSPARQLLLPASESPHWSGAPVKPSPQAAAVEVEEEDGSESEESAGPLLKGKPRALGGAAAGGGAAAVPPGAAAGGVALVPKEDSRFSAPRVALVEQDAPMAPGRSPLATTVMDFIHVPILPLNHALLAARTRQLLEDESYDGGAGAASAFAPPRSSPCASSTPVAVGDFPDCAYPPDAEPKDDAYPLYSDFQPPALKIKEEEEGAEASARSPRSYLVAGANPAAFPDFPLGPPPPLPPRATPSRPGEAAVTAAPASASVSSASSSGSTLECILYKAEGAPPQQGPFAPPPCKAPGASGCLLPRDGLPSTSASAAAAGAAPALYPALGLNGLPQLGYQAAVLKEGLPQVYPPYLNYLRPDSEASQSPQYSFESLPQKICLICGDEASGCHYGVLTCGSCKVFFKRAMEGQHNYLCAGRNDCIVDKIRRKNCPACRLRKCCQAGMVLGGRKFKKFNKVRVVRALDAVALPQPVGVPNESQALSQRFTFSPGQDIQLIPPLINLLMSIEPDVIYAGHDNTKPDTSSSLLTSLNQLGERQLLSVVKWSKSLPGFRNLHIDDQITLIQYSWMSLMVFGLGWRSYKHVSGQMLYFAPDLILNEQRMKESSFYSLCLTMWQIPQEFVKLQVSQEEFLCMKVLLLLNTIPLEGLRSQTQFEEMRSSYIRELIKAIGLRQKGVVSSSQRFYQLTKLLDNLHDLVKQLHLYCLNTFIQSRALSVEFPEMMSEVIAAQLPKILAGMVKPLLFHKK
In short: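 Antagonist mode: compounds tested against 1 nM (final) promegestone stimulation in HEK293T cells expressing PR-UAS-bla reporter, 16 hr at 37C, 5% CO2; beta-lactamase activity detected via B/G FRET substrate after 2 hr at room temperature.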

[2] = qHTS assay to identify small molecule antagonists of the progesterone receptor (PR) signaling pathway - cell viability counter screen (AID 1346798); also: series mostly up to about 92 µM; nearly all actives have a fitted effect of over 50% in size
In short: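 Counter screen for cytotoxicity: viability of PR-UAS-bla HEK293T cells was measured with CellTiter-Glo luminescence following 16 hr compound exposure in the presence of R5020.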

[3] = qHTS assay to identify small molecule agonists of the progesterone receptor (PR) signaling pathway - cell viability counter screen (AID 1346799; calls by dose curve; also: nearly all actives have a fitted effect of over 45% in size)
In short: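 Cells (PR-UAS-bla HEK293T) are plated at 3,000/well in 2% charcoal-stripped FBS medium, rested 6 hr, dosed and incubated 16 hr at 37C. CellTiter-Glo is then added and luminescence measured after 30 min at room temperature.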

[4] = qHTS assay to identify small molecule antagonists of the TGF-beta/Smad signaling pathway - cell viability counter screen (AID 1346824); also: nearly all actives have a fitted effect of over 50% in size
In short: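 Cytotoxicity counter-screen run in the same wells as the beta-lactamase Smad reporter read: CellTiter-Glo luminescence after 30 min at room temperature. HEK 293T SBE-bla cells had 5 hr compound exposure at 37 C with TGF-beta1 (0.25 ng/mL stock).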

[5] = qHTS assay to identify small molecule agonists of the TGF-beta/Smad signaling pathway - cell viability counter screen (AID 1346829); also: top concentration of the series differs between compounds; nearly all actives have a fitted effect of over 45% in size
In short: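 Tox21 qHTS format: SBE-bla HEK 293T cells treated with DMSO-dissolved compounds for 5 hr; CellTiter-Glo luminescence after 30 min at room temperature.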

[6] = qHTS assay to identify small molecule agonists of the TGF-beta/Smad signaling pathway (AID 1346859; active = well fitted activation curve with a large enough effect in the signal ratio in the repeat runs, not every such curve was filed as active; the % refers to the signal ratio; also: series mostly up to about 77 µM)
In short: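 Reporter line: HEK 293T with stably integrated SBE-controlled beta-lactamase. Compound exposure lasts 5 hr at 37 C and 5% CO2; substrate loading follows for 2 hr at room temperature, with emission read at 460 and 530 nm.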

[7] = molecular target: Thyrotropin-releasing hormone receptor (Homo sapiens) (UniProt P34981); experiment: qHTS assay to identify small molecule antagonists of the thyrotropin-releasing hormone receptor (TRHR) signaling pathway (AID 1346877; active = well fitted inhibition curve with a large enough effect in the repeat runs, not every such curve was filed as active; also: potency is read from the fitted curve at half-maximal effect; as to activity, negative = inhibition: series mostly up to about 51 µM)
Chain of Thyrotropin-releasing hormone receptor (Homo sapiens) (P34981 whole entry, looked up): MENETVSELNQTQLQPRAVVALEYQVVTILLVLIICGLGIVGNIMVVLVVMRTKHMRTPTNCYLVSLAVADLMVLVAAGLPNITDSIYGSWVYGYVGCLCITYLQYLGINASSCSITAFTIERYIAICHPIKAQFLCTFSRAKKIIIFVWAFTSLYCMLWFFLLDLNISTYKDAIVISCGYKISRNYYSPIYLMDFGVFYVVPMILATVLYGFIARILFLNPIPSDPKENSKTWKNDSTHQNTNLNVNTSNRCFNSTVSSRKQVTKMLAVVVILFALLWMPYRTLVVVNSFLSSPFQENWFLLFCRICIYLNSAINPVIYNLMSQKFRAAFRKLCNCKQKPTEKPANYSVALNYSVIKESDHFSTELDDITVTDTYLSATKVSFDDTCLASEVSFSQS
In short: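 Following an 18 h incubation at 37 °C and a 2 h calcium dye load, TRHR-HEK293 cells were exposed to compound (5 min, room temperature) and challenged with TRH, 1 nM final.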

[8] = molecular target: Thyrotropin-releasing hormone receptor (Homo sapiens) (UniProt P34981); experiment: qHTS assay to identify small molecule agonists of the thyrotropin-releasing hormone receptor (TRHR) signaling pathway (AID 1346891; calls by dose curve; also: potency is read from the fitted curve at half-maximal effect;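 as to activation: HEK293 cells expressing TRHR with calcium dye readout; series mostly up to about 58 µM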)
In short: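 Cells: TRHR-Hek293, seeded and incubated 18 h. Dye loading: 2 h at 37 °C. Compound added from DMSO stock by pin tool. Read-out: kinetic calcium fluorescence over 3 min.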

[9] = Caspase-3/7 induction in HepG2 cells by small molecules, qHTS assay (AID 1346978); also: nearly all actives have a fitted effect of over 15% in size
In short: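 Caspase-3/7 induction was measured by Caspase-Glo 3/7 luminescence (30 min, room temperature) after a 17 hr compound exposure of wild-type HepG2 cells seeded at 2,000 per well and pre-incubated 5 hr.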

[10] = Caspase-3/7 induction in CHO-K1 cells by small molecules, qHTS assay (AID 1346980); also: nearly all actives have a fitted effect of over 15% in size
In short: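 Luminescent Caspase-Glo 3/7 read (30min, room temperature) quantified apoptosis induction. Cells were wild-type CHO-K1, treated with compound for 17hr at 37 C and 5% CO2.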

[11] = molecular target: Nuclear receptor subfamily 1 group I member 2 (Homo sapiens) (UniProt O75469); experiment: Human pregnane X receptor (PXR) small molecule agonists, qHTS assay (AID 1346982); also: nearly all actives have a fitted effect of over 35% in size; also: potency is read from the fitted curve at half-maximal effect
Chain of Nuclear receptor subfamily 1 group I member 2 (Homo sapiens) (O75469 whole entry, looked up): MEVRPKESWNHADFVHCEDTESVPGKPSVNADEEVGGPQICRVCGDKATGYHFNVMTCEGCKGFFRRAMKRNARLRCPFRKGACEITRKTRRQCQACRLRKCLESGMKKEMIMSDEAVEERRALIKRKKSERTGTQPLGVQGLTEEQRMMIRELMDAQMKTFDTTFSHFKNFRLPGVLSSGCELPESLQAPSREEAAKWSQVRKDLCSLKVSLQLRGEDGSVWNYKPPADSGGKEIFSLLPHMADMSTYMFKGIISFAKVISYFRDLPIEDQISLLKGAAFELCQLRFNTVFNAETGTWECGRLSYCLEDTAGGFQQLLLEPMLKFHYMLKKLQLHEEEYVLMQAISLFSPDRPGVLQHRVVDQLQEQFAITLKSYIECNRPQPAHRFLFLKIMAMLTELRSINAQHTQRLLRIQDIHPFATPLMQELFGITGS
In short: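 Compound-induced hPXR transactivation of a CYP3A4 luciferase reporter was scored in HepG2 PXR-Luc cells over 24 hr at 37 C, 5% CO2, by luminescence.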

[12] = molecular target: Nuclear receptor subfamily 1 group I member 2 (Rattus norvegicus) (UniProt Q9R1A7); experiment: Rat pregnane X receptor (rPXR) activation by small molecules, qHTS assay (AID 1346983); conditions: rPXR luciferase reporter cells, One-Glo luminescence, 24 h; max activation: stronger effect = higher value; also: nearly all actives have a fitted effect of over 20% in size
Chain of Nuclear receptor subfamily 1 group I member 2 (Rattus norvegicus) (Q9R1A7 whole entry, looked up): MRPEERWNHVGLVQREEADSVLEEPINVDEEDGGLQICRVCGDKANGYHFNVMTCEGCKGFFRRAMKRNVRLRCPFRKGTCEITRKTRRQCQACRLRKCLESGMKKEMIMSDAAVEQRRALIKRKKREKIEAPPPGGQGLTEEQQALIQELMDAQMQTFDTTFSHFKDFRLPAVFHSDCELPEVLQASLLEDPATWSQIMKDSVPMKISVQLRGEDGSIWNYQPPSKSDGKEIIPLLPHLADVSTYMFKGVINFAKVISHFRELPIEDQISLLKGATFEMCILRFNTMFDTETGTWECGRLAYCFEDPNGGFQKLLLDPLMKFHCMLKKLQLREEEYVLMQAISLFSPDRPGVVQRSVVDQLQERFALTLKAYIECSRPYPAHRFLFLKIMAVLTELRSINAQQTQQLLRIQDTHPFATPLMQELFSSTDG
In short: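 Luminescent readout (One-Glo luciferase, 30 min room temperature) followed 24 hr compound treatment at 37 C of rPXR cells plated 2,000 per well and preincubated 5hr; qHTS format with compounds delivered in DMSO.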

[13] = molecular target: Nuclear receptor subfamily 1 group I member 2 (Homo sapiens) (UniProt O75469); experiment: Human pregnane X receptor (PXR) activation by small molecules, qHTS assay (AID 1346985); also: nearly all actives have a fitted effect of over 40% in size
In short: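 DPX-2 cells (HepG2 co-transfected with a PXR response element and a CYP3A4-promoter luciferase construct) were seeded at 2,000 per well, rested 5 hr at 37C, then exposed to DMSO-dissolved compounds for 24 hr. Activation was read as luciferase luminescence.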

[14] = molecular target: Thyrotropin receptor (Homo sapiens) (UniProt P16473); experiment: qHTS assay to identify small molecule antagonists of the thyroid stimulating hormone receptor (TSHR) signaling pathway (AID 1259385; calls by dose curve; also: nearly all actives have a fitted effect of over 20% in size)
Chain of Thyrotropin receptor (Homo sapiens) (P16473 whole entry, looked up): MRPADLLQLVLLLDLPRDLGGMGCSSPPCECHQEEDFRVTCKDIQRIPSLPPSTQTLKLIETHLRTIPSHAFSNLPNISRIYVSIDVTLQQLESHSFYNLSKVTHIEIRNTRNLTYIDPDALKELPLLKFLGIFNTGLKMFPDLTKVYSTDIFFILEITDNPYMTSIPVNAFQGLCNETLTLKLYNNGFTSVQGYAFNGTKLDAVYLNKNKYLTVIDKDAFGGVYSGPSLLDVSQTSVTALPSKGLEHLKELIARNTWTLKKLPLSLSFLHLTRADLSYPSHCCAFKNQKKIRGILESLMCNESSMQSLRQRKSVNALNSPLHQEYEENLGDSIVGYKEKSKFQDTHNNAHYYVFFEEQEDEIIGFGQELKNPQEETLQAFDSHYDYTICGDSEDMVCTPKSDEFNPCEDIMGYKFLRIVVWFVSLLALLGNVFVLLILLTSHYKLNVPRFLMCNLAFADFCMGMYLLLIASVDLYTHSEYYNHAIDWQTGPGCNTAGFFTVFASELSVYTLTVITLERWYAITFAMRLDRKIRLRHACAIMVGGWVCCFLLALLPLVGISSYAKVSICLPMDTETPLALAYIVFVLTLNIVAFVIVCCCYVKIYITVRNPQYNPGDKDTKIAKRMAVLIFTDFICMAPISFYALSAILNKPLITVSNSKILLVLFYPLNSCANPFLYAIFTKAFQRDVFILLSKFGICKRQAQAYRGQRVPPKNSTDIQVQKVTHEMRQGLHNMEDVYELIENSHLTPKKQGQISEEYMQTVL
In short: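 Antagonist mode: compound-treated TSHR-expressing HEK293 cells were stimulated with 1.5 ng/mL TSH (final) in presence of Ro20-1724 for 30 min at RT. HTRF cAMP detection after 1 h; each compound tested at 15 concentrations, triplicate.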

[15] = qHTS assay to identify small molecule agonists of the estrogen receptor alpha (ER-alpha) signaling pathway in the presence of an antagonist - cell viability counter screen (AID 1259386);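 also: series mostly up to about 92 µM; cells exposed to compounds for 22 h at 37 °C before the viability read; nearly all actives have a fitted effect of over 30% in size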
In short: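 Viability counter screen using VM7Luc4E2 (full-length ER-alpha, four ERE-luciferase). The cells were treated with compounds alongside ICI-182,780 10.0nM for 22hr, and live-cell protease fluorescence was quantified with CellTiter-Fluor.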

[16] = Caspase-3/7 induction in CHO-K1 cells by small molecules, qHTS cell viability counter screen (AID 1346979); also: nearly all actives have a fitted effect of over 35% in size
In short: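 Cytotoxicity counter screen run in parallel with the caspase-3/7 assay: CHO-K1 cells, 16hr compound treatment at 37C, then CellTiter-Fluor for 1hr before fluorescence reading.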

[17] = Caspase-3/7 induction in HepG2 cells by small molecules, qHTS cell viability counter screen (AID 1346981); also: series mostly up to about 92 µM; nearly all actives have a fitted effect of over 30% in size
In short: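 Viability determined by CellTiter-Fluor fluorescence in HepG2 wells also used for the luminescent Caspase-Glo 3/7 read. Compounds were present for 16 hr at 37 C, 5% CO2 before reagent addition.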

[18] = molecular target: Progesterone receptor (Homo sapiens) (UniProt P06401); experiment: qHTS assay to identify small molecule agonists of the progesterone receptor (PR) signaling pathway (AID 1346784; calls by dose curve; also: nearly all actives have a fitted effect of over 30% in size)
In short: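 Cells (PR-UAS-bla HEK 293T, GripTite) were plated in assay medium containing 2% charcoal-stripped FBS and incubated 6 hr. Test compounds in DMSO were added for 16 hr at 37C. FRET substrate was then loaded for 2 hr at room temperature before fluorescence reading.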

[19] = Human pregnane X receptor (PXR) small molecule agonists, qHTS cell viability counter screen (AID 1346977); also: nearly all actives have a fitted effect of over 50% in size
In short: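 Cytotoxicity counter screen run in the same wells as the PXR luciferase assay, using PXR-Luc HepG2 cells in charcoal-stripped serum medium. Viability: CellTiter-Fluor fluorescence after 24hr compound treatment.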

[20] = molecular target: Nuclear receptor subfamily 1 group I member 2 (Homo sapiens) (UniProt O75469); experiment: CYP3A4 induction through human pregnane X receptor (PXR) by small molecules, qHTS assay (AID 1346984); also: nearly all actives have a fitted effect of over 40% in size
In short: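 Readings come from a luciferase reporter: DPX-2 cells, which are HepG2 cotransfected with PXR and a CYP3A4-promoter construct, were exposed to test compounds for 24 h at 37C before One-Glo detection.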
% is scaled to controls: 0 for no effect and ±100 for the full control effect.

Cc1cc2nc3c(=O)[nH]c(=O)nc-3n(C[C@H](O)[C@H](O)[C@H](O)CO)c2cc1C
30.3 µM (active) and inactive: Potency [11]
inactive: activity change, negative = inhibition [1] -6.9% [at 18.9 µM] | Potency [2] | Potency [3] | Potency [4] | Potency [5] | activation [6] -2.99% [at 15.8 µM] | activity, negative = inhibition [7] -21.3% [at 10.5 µM] | Potency [9] | Potency [10] | max activation [12] -0.456% | Potency [13]
active: Potency [7] 33.5 µM and 19.8 µM | Potency [8] 10.9 µM and 6.42 µM and 6.57 µM

O=C(O)c1ccccc1Nc1cccc(C(F)(F)F)c1
inactive: Potency [14] | Potency [15] | Potency [5] | outcome [6] | Potency [7] | Potency [8] | Potency [9] | Potency [16] | Potency [10] | Potency [17]
30.6 µM (active) and inactive: Potency [11]

c1ccc2cc(Nc3ccc(Nc4ccc5ccccc5c4)cc3)ccc2c1
inactive: Potency [15] | Potency [18] | Potency [1] | Potency [2] | Potency [3] | Potency [5] | outcome [6] | Potency [7] | Potency [8] | Potency [19] | Potency [9] | Potency [16] | Potency [10] | Potency [17] | Potency [11]

Nc1ncnc2nc[nH]c12
inactive: Potency [14] | Potency [15] | Potency [1] | Potency [2] | Potency [3] | Potency [5] | outcome [6] | Potency [9] | Potency [16] | Potency [10] | max activation [12] 0.861% | Potency [20] | Potency [13]
27.3 µM (active) and inactive: Potency [11]

CCC(C)(O)CCCC(C)C (stereo unspecified)
inactive: Potency [15] | Potency [18] | Potency [1] | Potency [2] | Potency [3] | Potency [4] | Potency [5] | outcome [6] | Potency [9] | Potency [16] | Potency [10] | Potency [17] | Potency [11]

CCCC(=O)O
inactive: Potency [14] | Potency [15] | Potency [1] | Potency [2] | Potency [3] | Potency [5] | outcome [6] | Potency [7] | Potency [8] | Potency [9] | Potency [16] | Potency [10] | Potency [17] | Potency [11] | max activation [12] -1.54% | Potency [20] | Potency [13]

O=C(/C=C/C=C/c1ccc2c(c1)OCO2)N1CCCCC1
active: Potency [11] 10.9 µM
inactive: Potency [14] | Potency [2] | Potency [4] | Potency [5] | outcome [6] | Potency [7] | Potency [8] | Potency [19] | Potency [9] | Potency [10] | Potency [17]

From PubChem BioAssay (Tox21)
